Assay results from PubChem BioAssay (NCI).
The panel holds about 83,000 compounds, 20% with a hit somewhere; the sample as a whole holds those more often.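 Compound tested at a single concentration for 48 hours in 96-well plates; a percent growth value below 10 was scored as active.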 Calls of active or inactive are those of the source.

What follows are compounds tested on SNB-75 CNS (assay: NCI-60 one-dose screen, 48 h (100 = growth as untreated, 0 = no growth, -100 = all killed)). Conditions: 10 µM.

| SMILES | growth |
| --- | --- |
| Cc1ccc(/C=C/C(=O)c2ccc(NC(=O)CSc3nnc(-c4c[nH]c5ccccc45)n3-c3ccccc3)cc2)cc1 | 91.5% (inactive) |
| O=C(Nc1nc2ccc([N+](=O)[O-])cc2s1)Nc1cc(Cl)ccc1I | -42% (active) |
| Cc1ccc(C(=O)CSc2nnc(-c3c[nH]c4ccccc34)n2-c2ccccc2)cc1 | -1.21% (active) |
| COc1ccc2[nH]c(O)c(N=NC(=O)c3cc(-c4ccc(C)cc4)nc4ccccc34)c2c1 | 95.4% (inactive) |
| Cn1cc(/C=N/Nc2cccc(Cl)n2)c2ccccc21 | 70.7% (inactive) |
| N#Cc1ccc(-c2nn(-c3ccc(C(=O)O)cc3)cc2CNc2ccc(Cl)cc2)cc1 | 107% (inactive) |
| O=c1[nH]c2ccccc2cc1CSc1ccc(Nc2nccc(-c3ccc4ccccc4c3)n2)cc1 | 111% (inactive) |
| OCCCNc1oc(-c2ccccc2)nc1[P+](c1ccccc1)(c1ccccc1)c1ccccc1 | -2.93% (active) |
| COc1ccc(C(=O)/C=C/c2cc(C(F)(F)F)cc(C(F)(F)F)c2)cc1S(N)(=O)=O | 12% (inactive) |
| CS(=O)(=O)Nc1ccc(-c2ccc3c(c2)ncn3-c2ccc(NC(=O)Nc3ccc(Cl)c(C(F)(F)F)c3)cc2)cc1 | -42% (active) |
| O=c1nc(-c2ccccc2)cc(-c2cc3ccccc3nc2Cl)[nH]1 | 26.5% (inactive) |
| COc1cccc(/C=C2\N=C(C)N(CCc3ccc(S(N)(=O)=O)cc3)C2=O)c1 | 98% (inactive) |
| O=S(=O)(Nc1ncccn1)c1ccc(-n2c(-c3ccccc3)nc(-c3ccccc3)c2-c2ccccc2)cc1 | 77.2% (inactive) |
| Cc1ccc(-c2nc(Nc3ccc(S(N)(=O)=O)cc3)c3ccccc3n2)cc1 | 87.6% (inactive) |
| COc1ccc(C(C)=C(c2ccc(OCCCN(C)C)cc2)c2ccc(OCCCN(C)C)cc2)cc1 | -95.3% (active) |
| COC[C@@H](CC(C)C)N=C1NC(=O)/C(=C/c2ccc3ncsc3c2)N1 | -4.85% (active) |
| Cc1ccc(-c2nc3ccc(C(=O)N=Nc4c(O)[nH]c5ccc(Cl)cc45)cc3[nH]2)cc1 | -49.3% (active) |
| COc1cccc(/C=N/NC(=O)c2ccc3nc(-c4ccc(Cl)cc4)[nH]c3c2)c1O | -81.8% (active) |
| N#Cc1ccc(-c2nn(-c3ccc(C(=O)O)cc3)cc2CNc2ccc(Oc3ccccc3)cc2)cc1 | 101% (inactive) |

| SMILES | growth |
| --- | --- |
| CC(=O)c1ccc(Nc2nc(SCCC(C)C)nc(-c3ccc(F)cc3)c2C#N)cc1 | 52.3% (inactive) |
| Cc1cc(C)nc(NS(=O)(=O)c2ccc(N/C(N)=N/c3nccc(-c4ccccc4)n3)cc2)n1 | 88.3% (inactive) |
| COc1cccc(-c2ccnc(/N=C(\N)Nc3ccc(S(=O)(=O)Nc4nc(C)cc(C)n4)cc3)n2)c1 | 77.5% (inactive) |
| CC(=O)C1=C(C)NC(SCC(=O)Nc2ccc(S(=O)(=O)Nc3cc(C)on3)cc2)=NC1c1ccccc1 (configuration not stated) | 102% (inactive) |
| COc1cccc2nc(Nc3ccc(F)c(NC(=O)c4ccc(CN5CCN(C)CC5)c(C(F)(F)F)c4)c3)ccc12 | -3.82% (active) |
| CNCc1cccc2c1OCCCCCC[C@@](C)(O)CC1(CC1)S(=O)(=O)c1ccc(cc1)-c1cnc(N)c(n1)C(=O)N2 | -93.8% (active) |
| CN(C)c1ccc(/C=C/c2nc3ccccc3c(=O)n2CC(=O)Nc2ccccc2)cc1 | 62.6% (inactive) |
| O=C1CCC(N2Cc3c(C#CCCCNC(=O)c4ccc(NC(=O)[C@@H]5NC6(CCCCC6)[C@@]6(C(=O)Nc7cc(Cl)ccc76)[C@H]5c5cccc(Cl)c5F)cc4)cccc3C2=O)C(=O)N1 (some centres not stated) | 56.1% (inactive) |
| O=C(N/N=C/c1ccc(-c2cccc([N+](=O)[O-])c2)o1)c1[nH]c2ccc(Br)cc2c1-c1ccccc1 | 83.1% (inactive) |
| O=C(c1ccc(Cl)cc1)C1[C@H](c2ccccc2Br)[C@@H](c2ccccc2)NC12C(=O)Nc1ccc(Br)cc12 (some centres not stated) | 31.9% (inactive) |
| O=C(c1ccc(Cl)cc1)C1[C@H](c2ccccc2Br)[C@@H](c2ccccc2)NC12C(=O)Nc1ccccc12 (some centres not stated) | 33.1% (inactive) |
| O=C(Nc1cc(Cl)cc(Cl)c1)Nc1cc(Cl)cc(Cl)c1 | -14.1% (active) |
| CC(C)C1=C[C@@]23CC[C@@H]4[C@](C)(CCC[C@]4(C)C(=O)NCc4ccccc4)[C@H]2C[C@@H]1[C@H]1C(=O)CCC(=O)[C@H]13 | 80.8% (inactive) |
| COc1ccc(Nc2nc(N)n(Cc3cccc(Br)c3)n2)cc1 | 11.7% (inactive) |
| O=S(=O)(Nc1ncccn1)c1ccc(-n2c(-c3ccc(Br)cc3)nc(-c3ccccc3)c2-c2ccccc2)cc1 | 26.5% (inactive) |
| Clc1cccc(N/N=C/c2c[nH]c3ccccc23)n1 | 15.5% (inactive) |
| COc1ccc2c(c1)N=C(C(=O)O)/C2=C/c1sc(Nc2ccc(O)cc2)nc1O | 67.2% (inactive) |
| CCCCCc1ccc(S(=O)(=O)N(C(C)=O)c2cc(-c3csc(N(C)C(C)=O)n3)ccc2N2CCN(C)CC2)cc1 | 73% (inactive) |
